Assay results: article PMC11006913

Experiments:
Experiment in all cases: PBM; 200 nM protein, PBS
Conditions in all cases: dsDNA, one strand shown
HESX1 [1] = molecular target: HESX1 (Homo sapiens, UniProt Q9UBX0 95-180, R165K)
HESX1 [2] = molecular target: HESX1 (Homo sapiens, UniProt Q9UBX0 95-180)
HESX1 [3] = molecular target: HESX1 (Homo sapiens, UniProt Q9UBX0 95-180, R109Q)
HESX1 [4] = molecular target: HESX1 (Homo sapiens, UniProt Q9UBX0 95-180, P111T)
HESX1 [5] = molecular target: HESX1 (Homo sapiens, UniProt Q9UBX0 95-180, F115L)
Sequence of HESX1 (Homo sapiens, UniProt Q9UBX0 95-180, F115L) (Q9UBX0 95-180 F115L): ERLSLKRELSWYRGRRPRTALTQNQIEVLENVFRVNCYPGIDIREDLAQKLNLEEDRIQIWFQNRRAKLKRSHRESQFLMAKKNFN

Sequence of HESX1 (Homo sapiens, UniProt Q9UBX0 95-180, R109Q) (Q9UBX0 95-180 R109Q): as the sequence (Q9UBX0 95-180 F115L) above, with R15Q, L21F counted along it
Sequence of HESX1 (Homo sapiens, UniProt Q9UBX0 95-180) (Q9UBX0 95-180): as the sequence (Q9UBX0 95-180 F115L) above, with L21F counted along it
Sequence of HESX1 (Homo sapiens, UniProt Q9UBX0 95-180, R165K) (Q9UBX0 95-180 R165K): as the sequence (Q9UBX0 95-180 F115L) above, with L21F, R71K counted along it
Sequence of HESX1 (Homo sapiens, UniProt Q9UBX0 95-180, P111T) (Q9UBX0 95-180 P111T): as the sequence (Q9UBX0 95-180 F115L) above, with P17T, L21F counted along it

Row | Sequence | binding signal (HESX1 [1]) | binding signal (HESX1 [2]) | binding signal (HESX1 [3]) | binding signal (HESX1 [4]) | binding signal (HESX1 [5])
1 | TGAGCGCA | 6.52 upbm affinity estimate (log intensity, higher = more binding, comparable within an allelic series) | 6.51 upbm affinity estimate (log intensity, higher = more binding, comparable within an allelic series) | 6.51 upbm affinity estimate (log intensity, higher = more binding, comparable within an allelic series) | 6.49 upbm affinity estimate (log intensity, higher = more binding, comparable within an allelic series) | 6.46 upbm affinity estimate (log intensity, higher = more binding, comparable within an allelic series)
2 | CGCCAGGC | 6.38 upbm affinity estimate (log intensity, higher = more binding, comparable within an allelic series) | 6.37 upbm affinity estimate (log intensity, higher = more binding, comparable within an allelic series) | 6.46 upbm affinity estimate (log intensity, higher = more binding, comparable within an allelic series) | 6.32 upbm affinity estimate (log intensity, higher = more binding, comparable within an allelic series) | 6.44 upbm affinity estimate (log intensity, higher = more binding, comparable within an allelic series)
3 | AGCCCGCG | 6.57 upbm affinity estimate (log intensity, higher = more binding, comparable within an allelic series) | 6.54 upbm affinity estimate (log intensity, higher = more binding, comparable within an allelic series) | 6.6 upbm affinity estimate (log intensity, higher = more binding, comparable within an allelic series) | 6.57 upbm affinity estimate (log intensity, higher = more binding, comparable within an allelic series) | 6.48 upbm affinity estimate (log intensity, higher = more binding, comparable within an allelic series)
4 | CCGAAAGC | 6.49 upbm affinity estimate (log intensity, higher = more binding, comparable within an allelic series) | 6.52 upbm affinity estimate (log intensity, higher = more binding, comparable within an allelic series) | 6.56 upbm affinity estimate (log intensity, higher = more binding, comparable within an allelic series) | 6.47 upbm affinity estimate (log intensity, higher = more binding, comparable within an allelic series) | 6.52 upbm affinity estimate (log intensity, higher = more binding, comparable within an allelic series)
5 | AGCTTGCG | 6.46 upbm affinity estimate (log intensity, higher = more binding, comparable within an allelic series) | 6.4 upbm affinity estimate (log intensity, higher = more binding, comparable within an allelic series) | 6.39 upbm affinity estimate (log intensity, higher = more binding, comparable within an allelic series) | 6.32 upbm affinity estimate (log intensity, higher = more binding, comparable within an allelic series) | 6.52 upbm affinity estimate (log intensity, higher = more binding, comparable within an allelic series)
6 | CCGCTCCC | 6.47 upbm affinity estimate (log intensity, higher = more binding, comparable within an allelic series) | 6.49 upbm affinity estimate (log intensity, higher = more binding, comparable within an allelic series) | 6.46 upbm affinity estimate (log intensity, higher = more binding, comparable within an allelic series) | 6.35 upbm affinity estimate (log intensity, higher = more binding, comparable within an allelic series) | 6.43 upbm affinity estimate (log intensity, higher = more binding, comparable within an allelic series)
7 | CTAGGCCC | 6.43 upbm affinity estimate (log intensity, higher = more binding, comparable within an allelic series) | 6.46 upbm affinity estimate (log intensity, higher = more binding, comparable within an allelic series) | 6.51 upbm affinity estimate (log intensity, higher = more binding, comparable within an allelic series) | 6.58 upbm affinity estimate (log intensity, higher = more binding, comparable within an allelic series) | 6.46 upbm affinity estimate (log intensity, higher = more binding, comparable within an allelic series)
8 | GGCGCTAC | 6.32 upbm affinity estimate (log intensity, higher = more binding, comparable within an allelic series) | 6.38 upbm affinity estimate (log intensity, higher = more binding, comparable within an allelic series) | 6.35 upbm affinity estimate (log intensity, higher = more binding, comparable within an allelic series) | 6.43 upbm affinity estimate (log intensity, higher = more binding, comparable within an allelic series) | 6.32 upbm affinity estimate (log intensity, higher = more binding, comparable within an allelic series)
9 | GCCGAAAC | 6.58 upbm affinity estimate (log intensity, higher = more binding, comparable within an allelic series) | 6.54 upbm affinity estimate (log intensity, higher = more binding, comparable within an allelic series) | 6.57 upbm affinity estimate (log intensity, higher = more binding, comparable within an allelic series) | 6.61 upbm affinity estimate (log intensity, higher = more binding, comparable within an allelic series) | 6.57 upbm affinity estimate (log intensity, higher = more binding, comparable within an allelic series)
10 | CCAGCCCA | 6.4 upbm affinity estimate (log intensity, higher = more binding, comparable within an allelic series) | 6.43 upbm affinity estimate (log intensity, higher = more binding, comparable within an allelic series) | 6.47 upbm affinity estimate (log intensity, higher = more binding, comparable within an allelic series) | 6.48 upbm affinity estimate (log intensity, higher = more binding, comparable within an allelic series) | 6.55 upbm affinity estimate (log intensity, higher = more binding, comparable within an allelic series)
11 | GCCTGGCC | 6.59 upbm affinity estimate (log intensity, higher = more binding, comparable within an allelic series) | 6.61 upbm affinity estimate (log intensity, higher = more binding, comparable within an allelic series) | 6.46 upbm affinity estimate (log intensity, higher = more binding, comparable within an allelic series) | 6.51 upbm affinity estimate (log intensity, higher = more binding, comparable within an allelic series) | 6.6 upbm affinity estimate (log intensity, higher = more binding, comparable within an allelic series)
12 | AGCCGAGC | 6.4 upbm affinity estimate (log intensity, higher = more binding, comparable within an allelic series) | 6.26 upbm affinity estimate (log intensity, higher = more binding, comparable within an allelic series) | 6.48 upbm affinity estimate (log intensity, higher = more binding, comparable within an allelic series) | 6.46 upbm affinity estimate (log intensity, higher = more binding, comparable within an allelic series) | 6.45 upbm affinity estimate (log intensity, higher = more binding, comparable within an allelic series)
13 | CGGCACGC | 6.6 upbm affinity estimate (log intensity, higher = more binding, comparable within an allelic series) | 6.41 upbm affinity estimate (log intensity, higher = more binding, comparable within an allelic series) | 6.57 upbm affinity estimate (log intensity, higher = more binding, comparable within an allelic series) | 6.5 upbm affinity estimate (log intensity, higher = more binding, comparable within an allelic series) | 6.53 upbm affinity estimate (log intensity, higher = more binding, comparable within an allelic series)
14 | AAGGGCAC | 6.53 upbm affinity estimate (log intensity, higher = more binding, comparable within an allelic series) | 6.41 upbm affinity estimate (log intensity, higher = more binding, comparable within an allelic series) | 6.62 upbm affinity estimate (log intensity, higher = more binding, comparable within an allelic series) | 6.56 upbm affinity estimate (log intensity, higher = more binding, comparable within an allelic series) | 6.62 upbm affinity estimate (log intensity, higher = more binding, comparable within an allelic series)
15 | CGGACAGA | 6.41 upbm affinity estimate (log intensity, higher = more binding, comparable within an allelic series) | 6.53 upbm affinity estimate (log intensity, higher = more binding, comparable within an allelic series) | 6.49 upbm affinity estimate (log intensity, higher = more binding, comparable within an allelic series) | 6.59 upbm affinity estimate (log intensity, higher = more binding, comparable within an allelic series) | 6.58 upbm affinity estimate (log intensity, higher = more binding, comparable within an allelic series)
16 | ACTTTATA | 7.59 upbm affinity estimate (log intensity, higher = more binding, comparable within an allelic series) | 7.66 upbm affinity estimate (log intensity, higher = more binding, comparable within an allelic series) | 7.19 upbm affinity estimate (log intensity, higher = more binding, comparable within an allelic series) | 7.41 upbm affinity estimate (log intensity, higher = more binding, comparable within an allelic series) | 7.31 upbm affinity estimate (log intensity, higher = more binding, comparable within an allelic series)
17 | CACTGGAG | 6.53 upbm affinity estimate (log intensity, higher = more binding, comparable within an allelic series) | 6.53 upbm affinity estimate (log intensity, higher = more binding, comparable within an allelic series) | 6.58 upbm affinity estimate (log intensity, higher = more binding, comparable within an allelic series) | 6.6 upbm affinity estimate (log intensity, higher = more binding, comparable within an allelic series) | 6.61 upbm affinity estimate (log intensity, higher = more binding, comparable within an allelic series)
18 | AGACGCTC | 6.35 upbm affinity estimate (log intensity, higher = more binding, comparable within an allelic series) | 6.34 upbm affinity estimate (log intensity, higher = more binding, comparable within an allelic series) | 6.5 upbm affinity estimate (log intensity, higher = more binding, comparable within an allelic series) | 6.36 upbm affinity estimate (log intensity, higher = more binding, comparable within an allelic series) | 6.54 upbm affinity estimate (log intensity, higher = more binding, comparable within an allelic series)
19 | CAGGTCGG | 6.41 upbm affinity estimate (log intensity, higher = more binding, comparable within an allelic series) | 6.42 upbm affinity estimate (log intensity, higher = more binding, comparable within an allelic series) | 6.6 upbm affinity estimate (log intensity, higher = more binding, comparable within an allelic series) | 6.48 upbm affinity estimate (log intensity, higher = more binding, comparable within an allelic series) | 6.57 upbm affinity estimate (log intensity, higher = more binding, comparable within an allelic series)
20 | AGCACGCT | 6.37 upbm affinity estimate (log intensity, higher = more binding, comparable within an allelic series) | 6.39 upbm affinity estimate (log intensity, higher = more binding, comparable within an allelic series) | 6.5 upbm affinity estimate (log intensity, higher = more binding, comparable within an allelic series) | 6.4 upbm affinity estimate (log intensity, higher = more binding, comparable within an allelic series) | 6.46 upbm affinity estimate (log intensity, higher = more binding, comparable within an allelic series)
21 | ACGCCTCG | 6.4 upbm affinity estimate (log intensity, higher = more binding, comparable within an allelic series) | 6.35 upbm affinity estimate (log intensity, higher = more binding, comparable within an allelic series) | 6.36 upbm affinity estimate (log intensity, higher = more binding, comparable within an allelic series) | 6.4 upbm affinity estimate (log intensity, higher = more binding, comparable within an allelic series) | 6.44 upbm affinity estimate (log intensity, higher = more binding, comparable within an allelic series)
22 | AGCGTTCG | 6.54 upbm affinity estimate (log intensity, higher = more binding, comparable within an allelic series) | 6.5 upbm affinity estimate (log intensity, higher = more binding, comparable within an allelic series) | 6.53 upbm affinity estimate (log intensity, higher = more binding, comparable within an allelic series) | 6.53 upbm affinity estimate (log intensity, higher = more binding, comparable within an allelic series) | 6.63 upbm affinity estimate (log intensity, higher = more binding, comparable within an allelic series)
